Source: PubChem
Autophagy HCS: autophagy modulation, high-content screen; actives 0.98% (n = 190,000); MEF GFP-LC3 puncta imaging; test concentration mostly 10 µM; calls only at 10 µM (by protocol);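 active means percentage of spot-positive cells more than 3 SD above its plate mean, without a fluorescence outlier flag or 80% toxicity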;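 further: spot-positive cell cutoff set from DMSO-treated cells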
INS promoter inh: TRM-6 insulin promoter activity inhibition. TRM-6 cells (human fetal islet line), insulin promoter-eGFP reporter, imaging; reporter expression induced with tamoxifen. inhibition, % at 2 µM. actives 0.9% (n = 130,000). AID 1273;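 active means inhibition above the mean plus 3 SD, with well images judged a real hit on visual review, cut at about 60% in these data, passing the limit was not always enough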
eIF4E-4G inh: eIF4E/eIF4G interaction inhibition in translation initiation; TR-FRET eIF4E-eIF4GI(517-606) binding, 2 h; actives 0.37% (n = 220,000); P63073+Q04637; inhibition, % at 21.7 µM;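 active means inhibition above about 30%, limit read from the data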;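 further: 0% = full FRET control wells and 100% = background wells lacking eIF4GI fragment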
Insulin prom up: MIN6 insulin promoter up-regulation; MIN6 insulin promoter-GFP reporter, high-content imaging; active compounds read high; z-score at 5 µM; actives 0.3% (n = 190,000);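 active means z-score above 3 at 5 µM with at least 500 cells counted in the well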
PERK inhibitor: inhibitors of human PERK kinase; CHO PERK-DD fusion, SEAP luminescence translation reporter; inhibition, % at 5.6 µM; actives 0.17% (n = 220,000); AID 1416;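 active means inhibition above the mean inhibition of all tested compounds plus 3 SD, set separately per screening campaign, cut at about 2.9% in these data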;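 further: PERK kinase domain activated by AP20187 dimerizer at 100 nM; 0% = DMSO with dimerizer and 100% = rapamycin at 8.4 µM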
Numbers without * were called inactive; i = inactive; . = not tested or not shown; + = active, no number; [ ] = another dose, or the depositor's remark. Compounds with a hit are over-represented: about 2% of the library has one in this group of screens.

SMILES	Autophagy HCS	INS promoter inh	eIF4E-4G inh	Insulin prom up	PERK inhibitor
CCCCn1c(O)c(/C=N/N2CCOCC2)c(=O)[nH]c1=S	.	.	5	0	0
CN1CSC(=S)N(C)C1	i	68*	-3	-0.19	1
COc1ccc(N=Cc2c(O)n(-c3ccc(C)cc3)c(=O)[nH]c2=O)cc1	i	83*	-2	0.24	2
C[C@H]1CC[C@H]2NCCN[C@H]2C1	.	.	3	-0.01	3.1*
O=C(O)CCC(=O)NCCC1=c2ccccc2=N/C1=C\c1c(O)n(Cc2ccc(F)cc2)c(=S)[nH]c1=O	.	.	60*	0.23	1
O=C(Nc1cccnc1)c1c(O)c2c(n(Cc3ccccc3)c1=O)CCCC2	i	.	61*	-1.4	0
O=C1NC(=S)N(c2ccc(F)cc2)C(=O)/C1=C\c1ccoc1	i	40	34*	-0.27	1
CCC(C)NC(=O)CN1C(=O)CN=C(c2ccccc2)c2ccccc21 (stereo not drawn)	i	2	4	-0.79	3.1*
Cc1nc2ccccc2c(=O)n1-c1ccc(Br)cc1[N+](=O)[O-]	i	-14	3	0.59	0
COc1ccc(C(=O)CN2CCOCC2)cc1F	i	82*	5	0.8	2
O=C(c1cc2cc3ccc(Cl)cc3nc2o1)N1CCC2(CC1)OCCO2	i	84*	0	-0.1	1
C[C@]12CC[C@@H]3c4ccc(O)c(O)c4CC[C@H]3[C@@H]1CC[C@@H]2O	.	.	42*	0.14	1
Cc1ccc2c(c1)C1CN(C)CCC1N2C(=O)c1cccnc1Cl (stereo not drawn)	.	.	0	0.37	3
CCNC(=S)N1CCn2cccc2C1c1cccnc1 (stereo not drawn)	i	-25	-7	-0.41	-1
CC(C)OP(=O)(Oc1ccc(C(O)C(Cl)(Cl)Cl)cc1)OC(C)C (stereo not drawn)	.	.	-2	-0.11	1
Cc1nn(Cc2ccccc2)c(Cl)c1C(=O)Nc1ccc(OC(F)(F)F)cc1	i	-112	-1	-0.94	1
CNC(=O)c1cccn(Cc2cccc(C(F)(F)F)c2)c1=O	i	.	-1	0.66	0
COc1ccc(O)c(CN2CCCC(C(=O)c3ccccc3SC)C2)c1 (stereo not drawn)	i	.	-1	-0.06	-1
NC(=O)c1cn(C2OC(CO)C(O)C2O)c2ncnc(N)c12 (stereo not drawn)	i	64*	-6	.	5.3*
O=C(Nc1ccc(F)cc1)c1c(O)c2c(n(Cc3ccccc3)c1=O)CCCC2	i	-36	5	-0.1	0
O=c1c2ccccc2[se]n1-c1ccccc1	i	0	77*	.	1
CCCCCCn1c(O)c(C=Nc2ccccc2N2CCOCC2)c(=O)[nH]c1=S	.	.	-12	3.2*	0
COc1ccc(-c2n(-c3ccccn3)c3ccccc3[n+]2-c2ccccn2)cc1	.	.	-5	-0.07	-1
C[C@H]1CCC/C=C/C2C[C@H](O)CC2[C@H](O)/C=C/C(=O)O1 (stereo partly drawn)	+	-305	0	.	-4
CC(C(=O)O)N(C(=O)c1ccccc1)c1ccc(F)c(Cl)c1 (stereo not drawn)	i	29	1	.	2
SMILES	Autophagy HCS	INS promoter inh	eIF4E-4G inh	Insulin prom up	PERK inhibitor
Cc1ccc(CN(Cc2ccccc2)C(=S)NCC(=O)N2CCC3(CC2)OCCO3)o1	i	-26	80*	-0.5	-1
CN1C(=O)N(C)C(=O)C2(Cc3cc(N)ccc3N3CCN(c4ccccc4F)CC32)C1=O (stereo not drawn)	i	.	10	-0.52	1
Cc1ccc(N2C(=O)NC(=O)/C(=C\c3ccoc3)C2=O)cc1	i	.	0	-0.18	-1
CC[C@@H](C(N)=O)N1CCCC1=O	.	.	98*	-0.02	2
Cc1nn(Cc2ccccc2)c(Cl)c1C(=O)NC1CCCc2ccccc21 (stereo not drawn)	+	-32	2	0.7	-1
COc1ccc(NC(=O)c2cn(CCC#N)nc2-c2cccc([N+](=O)[O-])c2)cc1	.	.	-12	-0.53	0
CC1CCCCN1Cc1c[nH]c2ccccc12 (stereo not drawn)	.	.	-1	-0.22	-1
Cc1ccc2c(c1)C1CN(C)CCC1N2C(=O)c1cn(-c2ccccc2)nc1-c1ccccc1 (stereo not drawn)	+	-150	-2	0.27	-1
C[N+]1(C)C2CCC1CC(OC(=O)c1ccco1)C2 (stereo not drawn)	.	.	0	-0.77	3.3*
CC1Oc2cc3c(-c4c(O)cc(O)c5c(O)c6c(cc45)OC(C)C(C)C6=O)c(O)cc(O)c3c(O)c2C(=O)C1C (stereo not drawn)	.	.	56*	-1.7	0
COc1ccc(CC2C(=O)NC(=O)N(c3ccccc3)C2=O)c(OC)c1 (stereo not drawn)	i	.	69*[fluorescence artefact?]	0.61	1
O=C(c1ccc(-c2ccccc2)cc1)C1CCCN(Cc2ccn[nH]2)C1 (stereo not drawn)	i	-30	1	.	0
COC(=O)c1cn(C(=O)c2cccc3ccccc23)c2ccccc12	.	.	-1	.	-1
CN(C)c1ccc2c(c1)N=C(c1ccco1)OP2(=S)N1CCOCC1 (stereo not drawn)	i	.	41*	-0.17	2
CCNC(=O)[C@H]1O[C@@H](n2cnc3c(N)ncnc32)[C@H](O)[C@@H]1O	.	.	3	0.18	1
CC(C)CN(CC(C)C)C(=O)C1C2c3ccccc3C(c3ccccc32)C1C(=O)O (stereo not drawn)	i	.	1	.	1
CN(C)CCNC(=O)c1cccn(Cc2cccc(C(F)(F)F)c2)c1=O	+	.	-2	-0.18	1
Nc1ccc2c(c1)oc1ccccc12	i	-3	3	0.09	3.6*
CCN(CCO)c1ccc(N=Cc2c(O)n(C)c(=S)[nH]c2=O)cc1	.	.	2	0.08	-2
Cc1nn(CCC#N)c2c1P(=S)(N1CCCC1)OC(c1ccc(F)cc1)=N2 (stereo not drawn)	i	.	32*	-1.2	1
O=C(C1CC(=O)N(C2CCCCCCC2)C1)N1CCC2(CC1)OCCO2 (stereo not drawn)	i	74*	2	-0.39	-1
CN1C(=O)C(=Cc2sc(=O)n(-c3ccccc3)c2N(C)C)C(=O)N(C)C1=O	.	.	2	-0.26	0
Cc1ccnc(NS(=O)(=O)c2ccc(N=Cc3c(O)n(C)c(=O)n(C)c3=O)cc2)n1	i	.	-2	-0.78	0
O=c1c2ccccc2nc(-c2ccccc2)n1-c1ccccc1	.	.	-4	-0.69	-2
CN1CCN2c3ccc(N)cc3CC3(C(=O)NC(=O)NC3=O)C2C1 (stereo not drawn)	.	.	93*	.	0
COc1c(C)cc(C(=O)C2CCCN(Cc3ccccn3)C2)cc1C (stereo not drawn)	i	-319	-4	-0.39	0
CN1C(=O)CN=C(c2ccccc2)c2cc(Cl)ccc21	.	.	0	0.37	1
COc1ccc(Oc2cc(NC(=O)c3nn(C)cc3[N+](=O)[O-])cc([N+](=O)[O-])c2)cc1	+	-35	-3	-0.81	-2
